Mot1-301 SUMO – blocks SUMOylation pathway, rescuing yeast Mot1-301 growth. 320,000 compounds, 1% hits. S. cerevisiae Mot1-301 growth rescue, ATP luminescence, 38.5C; percent above DMSO median, 100 means doubled. growth rescue, % at 18.8 µM;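 active = every valid replicate shows activation above 250% relative to neutral control wells; inactive = the rest, any valid replicate at or below 250%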
Bfl-1 A1 inh – inhibitors of the anti-apoptotic protein A1, read as caspase activation | MEF A1-2A-BIM cells, Caspase-Glo 3/7 luminescence, 3 h; percent of clofoctol response, vehicle zero | caspase activation, % (test concentration not listed) | 330,000 compounds, 0.066% hits | AID 2462;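 active = over half of replicate activation scores above 10%, or exactly half above 10 with the replicate mean above 10; inconclusive = replicate mean below 10 yet half the replicates above 10; inactive = over half of replicates below 10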
ARNT-TACC3 inh – ARNT/TACC3 interaction disruption | Q9Y6A5 | AlphaScreen His-ARNT PAS-B/GST-TACC3 binding, luminescence; TACC3 fragment carries E629A point mutation | inhibition, % at 9.99 µM | 390,000 compounds, 0.66% hits;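 active = mean inhibition of replicates at least 50% and at least half of replicates each reaching 50%; inconclusive = half or more replicates reach 50% but mean below 50%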
aDG glyco act – increases alpha dystroglycan glycosylation; Pro5-aDG cells, alpha-DG glycosylation AlphaScreen (IIH6); 0% Pro5, 100% B10-LARGE cell signal; activation, % at 10 µM; 360,000 compounds, 0.22% hits;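 active = activation of at least 8% versus controls, or a plate z-score of at least 8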;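 also: Pro5 are CHO cells carrying HIG-tagged alpha-DG that lacks glycosylation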
AI-2 QS mod – modulators of Vibrio harveyi AI-2 quorum sensing system; Vibrio harveyi JMH597 AI-2 luminescence/OD600 ratio, 9 h; hits give low values; strain lacks LuxN and CqsS sensors; 0 = neutral-control median; activity change, % at 7.5 µM; 300,000 compounds, 0.4% hits; in the data active = activity change below about -75%, passing the limit was not always enough; inconclusive = no clear call, values can overlap the other calls;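 also: luminescence divided by OD600 gain over 9 h not by final OD600 alone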
ARNT Alpha ctr-1 – AlphaScreen artifact in ARNT/TACC3 counter-screen; shares compounds with ARNT-TACC3 inh; His-ARNT PASB-GST AlphaScreen artifact counter-screen, luminescence; AC50, µM (series often up to 68 µM); 1,200 compounds, 50% hits; AID 651705;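 active = every separate test run was called active for a drop in luminescence, with AC50 within twice the top valid dose, actives reach about 71 µM in these data; inconclusive = the separate test runs disagree in their calls; inactive = all runs inactive, including signal change in the wrong direction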
ARNT Alpha ctr-2 – AlphaScreen artifact flagged for ARNT-TACC3 inhibitors; 45 compounds, 70% hits; Dual-tagged His-ARNT PASB-GST AlphaScreen artifact counter-screen; shares compounds with ARNT-TACC3 inh; AC50, µM; AID 720564;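 active = luminescence drop, with half-maximal potency fitted within twice the sample's top valid dose, cut at about 70 µM in these data; inactive = the rest, including signal moving the wrong way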
Hits are given with their value; 0 = inactive; ? = inconclusive; - = no result given; + = active, no number. Only some compounds are listed: those with a hit (about 1.8% of all), similar ones and a draw of the others.

SMILES	Mot1-301 SUMO	Bfl-1 A1 inh	ARNT-TACC3 inh	aDG glyco act	AI-2 QS mod	ARNT Alpha ctr-1	others
COC(=O)c1cn(NC(=O)c2ccc(F)cc2)c(=O)c2ccccc12	0	0	0	0	0	-
O=C(C1=C(O)C(=O)N(Cc2ccccc2)C1c1ccncc1)c1ccco1 (stereo not given)	0	0	21	0	0	0
COC(=O)c1ccc(C(c2c(C)[nH][nH]c2=O)c2c(C)[nH][nH]c2=O)cc1	0	0	0	0	0	-
COc1ccc(-c2cnc3c(c2)C(=O)N([C@H](C)CO)C[C@@H](C)[C@H](CN(C)Cc2cccnc2)O3)cc1	-	-	108.4	-	-	0
Cc1nnc(N/N=C/c2ccc(-c3ccc(Br)cc3)o2)n1N	-	0	50.8	0	0	0
Cc1cnc(NC(=O)c2nn(C)cc2[N+](=O)[O-])s1	-	-	-	0	0	-
O=C(O)CSc1cccc2cccnc12	0	0	60.1	0	0	0
Fc1ccc(-c2nnc(CSc3nnc(-c4cccs4)o3)o2)cc1	0	0	0	0	0	-
CC(=O)Oc1ccc([N+](=O)[O-])cc1N1C(=O)c2ccccc2C1=O	0	0	0	0	0	-
O=C(N[C@@H]1CC[C@H](CCn2cc(-c3ccccn3)nn2)O[C@@H]1CO)c1ccncc1	-	-	65.8	0	-	32.6µM
Cc1ccc(S(=O)(=O)N(C)C[C@H]2Oc3ccc(NC(=O)Nc4cccc5ccccc45)cc3CC(=O)N([C@H](C)CO)C[C@@H]2C)cc1	-	-	0	-	-	-
O=C(N[C@H]1CC[C@@H](CCn2cc(-c3ccccn3)nn2)O[C@H]1CO)c1ccncc1	-	-	65.3	-	-	31.3µM
O=C(O)c1ccc(NS(=O)(=O)c2cccc3cccnc23)cc1	0	0	0	0	0	-
CCCC(=O)NC(c1ccco1)c1cc(Cl)c2cccnc2c1O (stereo not given)	0	0	0	0	0	-
CCCC1S/C(=N/N=C/c2cccs2)NC1=O (stereo not given)	0	0	0	0	0	-
Cc1cc(C)c(S(=O)(=O)NCc2ccc3c(c2)OCO3)cc1C	0	0	0	0	0	-
C[C@@H]1CCCCO[C@@H](CN(C)CC2CCCCC2)[C@H](C)CN([C@@H](C)CO)C(=O)c2cc(N(C)C)ccc2O1	-	-	0	-	-	-
CC(C)NC(=O)N(C)C[C@H]1Oc2ccc(N(C)C)cc2CC(=O)N([C@@H](C)CO)C[C@@H]1C	-	-	60.2	-	-	0
O=C(C[C@H]1C[C@@H]2c3cc(NC(=O)C4CCC4)ccc3O[C@@H]2[C@H](CO)O1)NCc1ccccc1	-	-	0	-	-	-
Cc1ccccc1NC(=S)N(Cc1ccccn1)Cc1ccccc1Cl	0	0	0	0	0	-
O=C(Cc1ccccc1)NC(c1ccco1)c1ccc2cccnc2c1O (stereo not given)	-	-	-	-	-	-	ARNT Alpha ctr-2=8.67
COc1ccc(OC)c(NC(=O)CSc2ccc3nnc(-c4ccccn4)n3n2)c1	0	0	53	0	0	0
CN(C)CCCN(C(=O)CCc1ccccc1)c1nc2ccc(Br)cc2s1	0	0	0	0	0	-
Cc1cc2oc(=O)cc(COC(=O)c3n[nH]c4ccccc34)c2cc1C	0	0	0	0	0	-
O=C(Nc1nc(-c2ccccn2)cs1)c1ccc(S(=O)(=O)N2CCOCC2)cc1	-	-	-	-	-	-	ARNT Alpha ctr-2=6.52
SMILES	Mot1-301 SUMO	Bfl-1 A1 inh	ARNT-TACC3 inh	aDG glyco act	AI-2 QS mod	ARNT Alpha ctr-1	others
C[C@@H]1CN([C@@H](C)CO)C(=O)Cc2cc(NC(=O)Nc3cccc4ccccc34)ccc2O[C@H]1CN(C)Cc1ccc(Oc2ccccc2)cc1	-	-	72.0	-	-	14.1µM
COc1ccc(CN2C[C@@H](O)COC[C@@H]3O[C@H](CC(=O)NCc4ccncn4)CC[C@H]32)cc1	-	-	0	-	-	-
O=C(Nc1ccccc1)N1CCCCN2[C@H](C1)[C@H](c1ccc(C#CC3CC3)cc1)[C@@H]2CO	-	-	+	-	-	0
O=C(N/N=C/c1sc2ccccc2c1O)c1cccc2ccccc12	0	0	55.0	0	?	68.9µM
COc1ccc(C2C(C#N)=C(N)Oc3c2ccc2cccnc32)cc1OC (stereo not given)	0	0	61.8	0	0	0
c1ccc(-c2nnc(-c3ccccn3)nn2)nc1	0	0	73.7	0	0	0
O=C(C[C@@H]1CC[C@@H](NC(=O)CN2CCOCC2)[C@H](CO)O1)NCCc1ccncc1	-	-	0	-	-	-
CCOC(=O)N1CCN(C(=O)c2ccc(N3CC4CC(C3)c3cccc(=O)n3C4)c(NC(=O)c3ccc(F)cc3)c2)CC1 (stereo not given)	0	0	0	0	0	-
O=C(C[C@@H]1CC[C@@H](NC(=O)c2ccccc2)[C@H](CO)O1)Nc1ccc(-c2ccccc2)cc1	-	-	54	-	-	0
COc1cc(-c2nnc(NC(=O)c3ccco3)o2)cc(OC)c1OC	0	0	43	0	0	0
Cc1ccc(C)c(NC(=O)CSc2nc3ccccc3nc2N2CCOCC2)c1	0	0	0	0	0	-
Cc1cccc(S(=O)(=O)N[C@@H]2CC[C@@H](CCn3cc(-c4ccccn4)nn3)O[C@@H]2CO)c1	-	-	98.2	-	-	0
O=C(OCCN=C1NS(=O)(=O)c2ccccc21)c1cccs1	0	0	0	0	0	-
NNC(=O)c1ccc(O)cc1O	0	0	55.6	0	0	0
C[C@@H]1CCCCO[C@H](CN(C)C(=O)Nc2ccc3c(c2)OCO3)[C@@H](C)CN([C@@H](C)CO)C(=O)c2cc(N(C)C)ccc2O1	-	-	0	-	-	-
FC(F)(F)c1cc(-c2nn[nH]n2)cc(C(F)(F)F)c1	-	-	-	-	-	-	ARNT Alpha ctr-2=0
N#CC1=C(N)N2C(=C(C#N)C1c1ccccc1)Sc1ccccc12 (stereo not given)	0	0	-	-	0	-
C[C@@H](Nc1nc(-c2ccccn2)nnc1-c1ccccc1)c1ccccc1	-	-	-	-	-	2.38µM
c1ccc(-c2nnc(SCc3nc4ccccc4[nH]3)n2Cc2ccco2)nc1	0	0	60.9	0	0	0
O=c1cc(C=NNc2ccccc2)[nH]c(=O)[nH]1	-	-	0	0	-	-
Cc1ccc(S(=O)(=O)n2nc(C)c(C#N)c2N)cc1	0	0	66.9	0	0	0
CCOc1ccc2c(c1)C(N(CCN1CCOCC1)C(=O)Nc1ccccc1)CC(C)(C)O2 (stereo not given)	-	-	57.5	0	0	0
O=C(CN1C(=O)c2ccccc2S1(=O)=O)NCCSCc1ccccc1Cl	0	0	0	0	0	-
COc1ccc(N2CCN(CC(=O)Nc3cc(C)on3)CC2)cc1	0	0	0	0	0	-

Assay outcomes as filed in PubChem.
